Hit rate of the full screen: of about 93,000 compounds, about 500 (0.54%) were called active. The list comes from a sample in which actives are over-represented; it also holds similar structures and randomly drawn compounds. A number with no mark means an inactive call.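 The calls were made as follows: active = primary inhibition of 50% or more at 10 µM, then 40% or more on retest; inactive = the rest.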

As usually defined, the inhibition is the change of the read-out against control, counted positive when it falls.

For the assay, the target named is Integrin beta-2 (Homo sapiens) + Integrin alpha-M (Homo sapiens) (UniProt P05107+P11215). Briefly: antagonists of integrin CD11b/CD18-fibrinogen binding – K562 cells, luminescence, primary screen (AID 1497). Particulars: K562 CD11b/CD18 adhesion to fibrinogen, ATPlite luminescence; at 10 µM; active compounds read high; Mn2+ added to activate the integrin. (In ATP-based viability assays light output follows the ATP content of the culture.)
Sequence of Integrin beta-2 (Homo sapiens) + Integrin alpha-M (Homo sapiens) (P05107 whole entry, looked up, other chains not shown): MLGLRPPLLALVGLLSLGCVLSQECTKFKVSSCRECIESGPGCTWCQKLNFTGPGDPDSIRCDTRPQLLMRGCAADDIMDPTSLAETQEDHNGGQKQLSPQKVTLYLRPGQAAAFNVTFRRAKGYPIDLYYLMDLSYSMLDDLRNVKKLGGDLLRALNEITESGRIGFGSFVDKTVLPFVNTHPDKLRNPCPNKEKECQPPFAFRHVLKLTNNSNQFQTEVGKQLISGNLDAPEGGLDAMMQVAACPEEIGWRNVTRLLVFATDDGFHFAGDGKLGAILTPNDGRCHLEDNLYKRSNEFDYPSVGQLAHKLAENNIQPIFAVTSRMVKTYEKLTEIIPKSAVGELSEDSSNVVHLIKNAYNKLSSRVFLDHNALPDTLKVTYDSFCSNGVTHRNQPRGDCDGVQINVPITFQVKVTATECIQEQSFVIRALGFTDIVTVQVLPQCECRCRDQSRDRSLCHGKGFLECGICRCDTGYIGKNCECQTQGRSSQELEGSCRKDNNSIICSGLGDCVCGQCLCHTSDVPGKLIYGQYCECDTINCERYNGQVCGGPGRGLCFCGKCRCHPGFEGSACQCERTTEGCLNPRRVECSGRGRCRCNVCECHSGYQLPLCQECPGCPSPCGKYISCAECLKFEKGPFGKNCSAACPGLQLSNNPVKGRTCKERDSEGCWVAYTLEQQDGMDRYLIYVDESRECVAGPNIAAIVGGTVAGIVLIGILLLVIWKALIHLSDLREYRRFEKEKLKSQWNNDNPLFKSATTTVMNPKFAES
For `COc1ccc(-c2csc(NC(=O)CCCc3cccs3)n2)cc1`, the inhibition was 6.2%.

On to `Cc1ccc(NC(=O)NC(=O)CSc2nnc(-c3ccc(OC(F)F)cc3)n2N)c(C)c1`, for which the inhibition is 2.1%.

Consider `Cc1[nH]n(-c2cccc(Cl)c2)c(=O)c1-c1ccc(Cl)cc1`, for which the inhibition is 94.7% (active).

Regarding `Cc1c(NS(=O)(=O)c2ccc(NC3CCCC3)c([N+](=O)[O-])c2)c(=O)n(-c2ccccc2)n1C`, the inhibition is 1%.

Regarding `COC(=O)c1ccc(C(=O)OC)c(NC(=S)N2CCN(c3cc(Cl)ccc3C)CC2)c1`, the inhibition was 5.6%.

With `COCCCNC(=O)Cn1cc(/C=C(\C#N)C(=O)N2CCN(c3ccccc3)CC2)c2ccccc21`, the inhibition is 21.8%.

Regarding `Cc1cc2oc(=O)cc(CN3CCN(S(=O)(=O)c4cccs4)CC3)c2cc1C(C)C`, the inhibition is 22.2%.

For the molecule `Cc1nn(-c2ccccc2)c(Cl)c1/C=C/C(=O)c1ccc(O)cc1`, the inhibition is 25.9%.

For the molecule `Cc1cc(C)c(NC(=O)c2oc3ccccc3c2COc2ccccc2)c(C)c1`, the inhibition is -5.4%.

In the case of `Cn1c(CN2CCOCC2)nc2cc(NC(=O)c3ccc(Cl)cc3)ccc21`, the inhibition was 87.2% (active).

`CC(=C/c1ccccc1)/C=N/NC(=O)c1cc(C)oc1C`: the inhibition is 4.2%.

Take `COc1ccc(OC)c(/C=C/C(=O)OCC(=O)Nc2ccc3c(c2)OCCO3)c1`: the inhibition was 24.4%.

Consider `Cc1ccc(S(=O)(=O)NCc2csc(C)n2)c(C)c1`, for which the inhibition is -9%.

As to `O=S(=O)(Nc1ccc(Oc2ncccn2)c(Cl)c1)c1ccc(F)cc1`, the inhibition is -21.1%.

Consider `CCC(=O)NC(Nc1nc2ccc(C)cc2s1)(C(=O)OC)C(F)(F)F` (stereo unspecified), for which the inhibition was -4.9%.

As to `O=C(Cc1coc2ccc3ccccc3c12)NCc1cccs1`, the inhibition is -3.3%.

Regarding `CCc1c(C)sc(NC(=O)/C=C/c2ccc3c(c2)OCO3)c1C(=O)OC`, the inhibition is -6.4%.

Consider `C/C(=N\NC(=O)c1cc2c(s1)CCC(C)C2)c1cccnc1` (stereo unspecified), for which the inhibition was 1.2%.

As for `CN1CCN(c2ccc(S(=O)(=O)Nc3ccccc3)cc2[N+](=O)[O-])CC1`, the inhibition is 31%.

With `N#C/C(=C/c1cccc([N+](=O)[O-])c1)c1nnc2n1CCCCC2`, the inhibition was 2.5%.

For the molecule `Cc1ccc(NC(=O)CC2C(=O)N(Cc3ccccc3)C(=S)N2NC(=O)c2cccc(F)c2)c(C)c1` (stereo unspecified), the inhibition was 1.5%.

As for `Cc1ccc(C)c(NC(=S)NCC(c2cccnc2)N2CCOCC2)c1` (stereo unspecified), the inhibition is -16.8%.

For the molecule `COC(=O)Cc1ccc(NC(=S)NCc2ccccc2)cc1`, the inhibition is 0.4%.

For the molecule `COc1cc2c3c(c1)/C(=C1/SC(=S)NC1=O)C(=O)N3C(C)(C)C=C2C`, the inhibition was 92.6%.

Turning to `CCCc1ccc(-c2c(C)sc(NC(=O)c3ccnn3C)c2C#N)cc1`, the inhibition was 62.4% (active).

With `COCCOCCn1cnc2ccccc21`, the inhibition is 2.3%.

On to `Cc1[nH]c2ccccc2c1/C=N/NC(=O)CNC(=O)c1ccc2c(c1)OCO2`, for which the inhibition was -16%.

In the case of `CCOc1cccc(C(=O)Nc2cccnc2)c1`, the inhibition was -2.2%.

In the case of `CCc1ccc2oc(-c3ccc(N)cc3)nc2c1`, the inhibition was 62.3% (active).

Take `Cc1nc(C)c(-c2csc(NCCc3ccccc3)n2)s1`: the inhibition was 89.8% (active).

With `Cc1nc(CNS(=O)(=O)c2cccnc2)cs1`, the inhibition is -2.1%.

On to `N#C/C=C\Oc1ccc(Cl)cc1N`, for which the inhibition is 51.7% (active).

Take `COc1ccc(C2c3c(C)nn(-c4ccccc4)c3NC(=O)N2c2ccccc2)cc1` (stereo unspecified): the inhibition was 2.6%.

With `C/C(=N\NS(=O)(=O)c1ccc(Cl)cc1)c1ccc(NC(=O)c2ccco2)cc1`, the inhibition was -3.6%.

For `Cc1ccc(-n2nc3cc(Cl)c(NC(=O)c4ccco4)cc3n2)cc1`, the inhibition is 3.9%.

For the molecule `CC(C)COP(=O)(c1ccc(N(C)C)cc1)C(Nc1ccccc1)c1cccnc1` (stereo unspecified), the inhibition was -5.3%.

For `COC(=O)C(NC(=O)c1ccc(OC)cc1)(Nc1ncc(S(=O)(=O)c2ccc([N+](=O)[O-])cc2)s1)C(F)(F)F` (stereo unspecified), the inhibition is 47.7%.

Take `Fc1ccc2[nH]c3c(N4CCN(Cc5ccc6c(c5)OCO6)CC4)ncnc3c2c1`: the inhibition is 103% (active).

In the case of `CC(C)C(=O)Nc1cccc(NC(=O)c2ccc([N+](=O)[O-])cc2Cl)c1`, the inhibition is -3.1%.

For the molecule `Cc1ccc(NC(=S)N2CCN(c3ncccn3)CC2)cc1C`, the inhibition was -4.4%.

As for `CC(C)[C@H](NC(=O)c1ccc(F)cc1)C(=O)OCC(=O)NC(=O)c1cccn1C`, the inhibition was -23.1%.

Consider `CCOC(=O)/C(C#N)=C/c1ccc(N2CCN(Cc3ccccc3)CC2)cc1`, for which the inhibition is 82.1%.

`Cc1ccc(-c2nc(C)sc2CC(=O)OCC(=O)Nc2c(F)cccc2F)cc1`: the inhibition was 16.1%.

`CCc1nnc(NC(=O)C2CC(=O)N(c3ccc4c(c3)OCCO4)C2)s1` (stereo unspecified): the inhibition is 12.3%.

As to `Cc1cccc(-n2c(C)cc(/C=N\NC(=O)c3cccs3)c2C)c1`, the inhibition is 37.3%.

On to `CCOc1cc(CNCc2ccccn2)ccc1OCC(=O)NC(C)(C)C`, for which the inhibition was 7.5%.

As to `COC(=O)c1c(C)oc2ccc(N(C(=O)Oc3ccccc3)S(=O)(=O)c3ccccc3)cc12`, the inhibition is 2.5%.

In the case of `CC(C)CNC(=O)COC(=O)c1ccccc1OCC(=O)Nc1ccc(Br)cc1`, the inhibition is 7.6%.

For `O=C(CSc1ccc(C(F)(F)F)cc1[N+](=O)[O-])NCCOc1ccccc1`, the inhibition was -6%.

`COc1ccc(/C=C2/C(=O)OCc3cc(OC)c(OC)cc32)c(OC)c1`: the inhibition is 0.8%.

Take `CCOC(=O)c1sc(NC(=O)CSc2ncccn2)c(C#N)c1C`: the inhibition was -4.4%.

Turning to `CCCCCC(=O)Nc1ccc2oc(-c3ccncc3)nc2c1`, the inhibition was -1.9%.

For `CCOC(=O)c1c(NC(=O)C2CCN(S(=O)(=O)c3ccc(Cl)cc3)CC2)sc2c1CCCC2`, the inhibition is -25.4%.

As to `COc1ccc(C(=O)Nc2ccc(CN3CCOCC3)cc2)cc1`, the inhibition is -3.3%.

As for `Cc1c(Br)c([N+](=O)[O-])nn1CC(=O)Nc1sc2c(c1C(=O)OC(C)C)CCC(C)C2` (stereo unspecified), the inhibition is -9.3%.

For the molecule `CC1(c2cccc([N+](=O)[O-])c2)CC(C)(C)N(C(=O)c2ccccc2)c2ccccc21` (stereo unspecified), the inhibition was 12.3%.

`COc1cccc(-c2nc3cc(C)ccc3o2)c1`: the inhibition is 21%.

Take `Cc1cccc(CC(=O)N2CCN=C2SCc2ccc([N+](=O)[O-])cc2)c1`: the inhibition was -1.1%.

For the molecule `CCOc1ccc(/C=N/OCC(=O)NCc2cccs2)cc1`, the inhibition is 9%.

Turning to `COc1ccc(CCNc2cc(C)nc3c(-c4ccc(Cl)cc4)c(C)nn23)cc1OC`, the inhibition was 2.7%.

As for `CC(C)N1C(=O)N(c2ccccc2)C(C)(O)CC1(C)C` (stereo unspecified), the inhibition was -10.1%.

Regarding `COc1ccc(C2Nc3ccccc3C(=O)N2c2ccc(F)cc2)cc1Cn1nnc2ccccc21` (stereo unspecified), the inhibition is 12.2%.

Consider `O=C(NC(Nc1nc2ccc([N+](=O)[O-])cc2s1)(C(F)(F)F)C(F)(F)F)c1ccccc1`, for which the inhibition was 93.8% (active).

With `CC(C)(C)NC(=O)COC(=O)c1cc(Br)ccc1Cl`, the inhibition is 12.8%.

Turning to `CCCCCCCCC(=O)NCCOc1ccccc1`, the inhibition is 2.8%.

As for `Cc1nnc(NC(=O)Cn2c(=O)sc3ccccc32)s1`, the inhibition is -2.7%.

`Cc1cccc(NC(=O)c2ccccc2NC(=O)C(C)(C)C)n1`: the inhibition is -2%.

Turning to `COc1ccc(Cl)cc1NC(=O)CNc1ccccc1F`, the inhibition was 0.4%.

As for `O=C(Nc1cccc(F)c1)c1coc(=O)c(Br)c1`, the inhibition was -10.2%.

With `FC(F)Oc1ccccc1NC(=S)Nc1cccc(Cl)c1Cl`, the inhibition is 64.3%.

With `Cc1ccc(CSCC(N)C(=O)O)cc1` (stereo unspecified), the inhibition was -2%.

On to `COc1ccc([N+](=O)[O-])cc1NC(=O)c1ccc(N(Cc2ccccc2C)S(C)(=O)=O)cc1`, for which the inhibition is 4%.

With `Cc1nn(-c2ccccc2)c(C)c1/C=C/C(=O)OC(C)C(N)=O` (stereo unspecified), the inhibition was -9.1%.

For the molecule `CSCC[C@H](NC(=O)OC(C)(C)C)C(=O)N/N=C/c1cc2ccc(C)cc2nc1Cl`, the inhibition was 23.4%.

`O=C(Nc1ccccc1)c1cccnc1Nc1ccccc1`: the inhibition was -10.2%.

`Cc1cc([N+](=O)[O-])ccc1NC(=O)C1CCCO1` (stereo unspecified): the inhibition was 24.2%.

Regarding `O=[N+]([O-])c1ccc(N2CCN(S(=O)(=O)c3ccccc3)CC2)cc1N1CCc2ccccc2C1`, the inhibition was -22.4%.

With `Cc1nc2ccccc2cc1OCc1ccc(F)cc1`, the inhibition was 98.8% (active).

On to `Cc1ccc(-c2nn(-c3ccccc3)cc2C(=O)Nc2cccc(S(=O)(=O)N3CCOCC3)c2)cc1`, for which the inhibition is -5.6%.

`COc1ccc(Cl)cc1NC(=O)[C@@H]1CCCN1C(=O)c1cccs1`: the inhibition is -14.3%.

Turning to `Cc1cc(SCC(=O)NCCN2C(=O)CSC2=O)nc2ccccc12`, the inhibition is 13%.

As for `COC(=O)c1cc(Cl)c(NC(=O)c2ccco2)cc1OC`, the inhibition was -6%.

Take `COc1cc(OC)c(C(=O)OC(C)C(=O)Nc2cc(C(F)(F)F)ccc2Cl)cc1OC` (stereo unspecified): the inhibition was 26.7%.

As to `COc1ccc(NC(=O)c2ccc(OC)cc2)cc1`, the inhibition is -5.7%.

For the molecule `CN(C(=O)c1c(Cl)cnn1C)C12CC3CC(CC(C3)C1)C2`, the inhibition was -23%.

`COC(=O)c1ccc(NC(=O)CSc2nncc3ccc(OC)c(OC)c23)cc1`: the inhibition was -5.7%.

In the case of `COc1cccc(N(C(=O)C2COc3ccccc3O2)C(C(=O)NC2CCCCC2)c2ccc(O)cc2)c1` (stereo unspecified), the inhibition is -5%.

`Cc1ccc(S(=O)(=O)C2C(=O)NC3(C)CC2c2ccccc2O3)cc1` (stereo unspecified): the inhibition was 19.1%.

`CCOCCCNC(=O)C(=O)NCCCOCC`: the inhibition was -3%.

On to `Cc1[nH]n(-c2cccc(Cl)c2)c(=O)c1/C=N/n1c(C)nc2ccccc2c1=O`, for which the inhibition was 16.1%.

In the case of `Cc1c(Cl)cccc1NC(=O)CC1SC(=NCC2CCCO2)NC1=O` (stereo unspecified), the inhibition was 12.8%.

On to `CN(C)S(=O)(=O)c1cccc(NC(=S)N/N=C/C(=O)c2ccccc2)c1`, for which the inhibition is 14%.

For `Cc1ccc(-n2c(C)cc(C(=O)CSc3nnc4ccccn34)c2C)cc1`, the inhibition was 23.4%.

Turning to `O=C(NCCN1CCOCC1)c1cc(Sc2cccc(Cl)c2)nc2ccccc12`, the inhibition was 4.4%.

`CCCCC1N2CC3([N+](=O)[O-])CN1CC([N+](=O)[O-])(C2)C3(C)C` (stereo unspecified): the inhibition is -3.2%.

For `CCC(C(=O)OCC(=O)Nc1c(Cl)cc(Cl)cc1Cl)c1ccccc1` (stereo unspecified), the inhibition was 14.9%.

As for `Cc1cc(Br)ccc1SCC(=O)OCC(=O)NCc1ccc2c(c1)OCO2`, the inhibition is 10.7%.

With `CCOC(=O)c1cc2ccccc2nc1C`, the inhibition was -6.1%.

For the molecule `Cc1sc2ncnc(Sc3nc4ccccc4s3)c2c1C`, the inhibition is -5.9%.

For the molecule `CCN(c1ccc(NC(=O)COC(=O)CCc2nc3ccccc3n2-c2ccccc2)cc1)C(C)C`, the inhibition was 15.2%.

With `OCC(CO)(CO)NCc1ccc(-c2ccccc2)cc1`, the inhibition was 3.8%.

`C/C(=N\NC(=O)CCn1nc(C)cc1C)C(C)(C)C`: the inhibition is 1%.

In the case of `Cc1cc(N2CCN(Cc3ccc4c(c3)OCO4)CC2)n2ncnc2n1`, the inhibition was -10.2%.

Consider `CCCN1CNC(=S)N(CCc2ccccc2)C1`, for which the inhibition is -28.3%.

Regarding `COc1ccc(CCNC(=O)CCn2c(=O)oc3ccccc32)cc1OC`, the inhibition is -58.2%.

In the case of `Cc1ccccc1C(CC(=O)c1cccs1)C(C#N)C#N` (stereo unspecified), the inhibition was -1.8%.
